Among the data in PubChem BioAssay (NCI) are growth values, retold here.

This is part of a sample that, as a whole, favours compounds with a hit. Of some 83,000 tested, about 20% had one in any assay.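 Single-dose data. Exposure time 48 hours. Values below 10 considered active.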 Values without a mark were called inactive. Activity calls are given as the source filed them.

Among the test systems are SR leukemia; RPMI-8226 leukemia; OVCAR-8 ovarian; OVCAR-5 ovarian; OVCAR-4 ovarian; SK-OV-3 ovarian; IGROV1 ovarian; OVCAR-3 ovarian; HS 578T breast; NCI/ADR-RES ovarian.
Test in all cases: NCI-60 one-dose screen, 48 h (100 = growth as untreated, 0 = no growth, -100 = all killed)
Common to all, as to settings: 10 µM unless noted

For the compound `COc1ccc(C(=O)c2cc3c(N)c(C(=O)Nc4cccc(OC)c4)sc3nc2C)cc1`, the growth with SR leukemia is -2.44% (active); in the assay on RPMI-8226 leukemia, 15.2%; in the assay on OVCAR-8 ovarian, 15%; in the assay with OVCAR-5 ovarian, 46.8%; with OVCAR-4 ovarian it was 49.5%; with SK-OV-3 ovarian, 36.5%. For the same compound, the growth with IGROV1 ovarian is 37.6%; in the assay on OVCAR-3 ovarian it was 1.93% (active); in the assay on HS 578T breast, 24.6%; in the assay with NCI/ADR-RES ovarian, 4.09% (active).
Turning to `CCN(CC)CCCC(C)Nc1cc(-c2cccc(OC(F)(F)F)c2)nc2ccc(N3CCCC3)cc12` (stereo not given), the growth with SR leukemia was -31.6% (active); in the assay on RPMI-8226 leukemia it was -37% (active); with OVCAR-8 ovarian it was -5.79% (active); in the assay on OVCAR-5 ovarian, 31.1%; in the assay with OVCAR-4 ovarian, 34.8%; in the assay with SK-OV-3 ovarian, 82%. The growth with IGROV1 ovarian is 29.9%; with OVCAR-3 ovarian, 0.648% (active); in the assay on HS 578T breast, -22.3% (active); in the assay on NCI/ADR-RES ovarian it was 13.4%.
Consider `NC(=O)c1cccc(-c2cc(C(N)=O)ccc2Cl)c1`, for which the growth was 2.33% (active) with SR leukemia; 14.3% in the assay on RPMI-8226 leukemia; 28.9% with OVCAR-8 ovarian; 51.3% in the assay on OVCAR-5 ovarian; 58.6% with OVCAR-4 ovarian; 88.9% in the assay on SK-OV-3 ovarian. Moreover, the growth in the assay with IGROV1 ovarian was 49.3%; in the assay with OVCAR-3 ovarian, -0.229% (active); with HS 578T breast, 5.29% (active); in the assay with NCI/ADR-RES ovarian it was 19%.
`Cc1ccc2nc3c(cc2c1)CSc1nnc(-c2ccc[nH]c2=S)n1N3`: the growth was 83.3% in the assay with SR leukemia; 99.5% with RPMI-8226 leukemia; 100% in the assay on OVCAR-8 ovarian; 99.5% in the assay on OVCAR-5 ovarian; 109% in the assay on OVCAR-4 ovarian; 88.8% in the assay with SK-OV-3 ovarian. Besides, the growth in the assay with IGROV1 ovarian is 82.7%; in the assay on OVCAR-3 ovarian it was 99.5%; with HS 578T breast, 96.3%; with NCI/ADR-RES ovarian, 93.4%.
On to `N/C(=N\N=C\c1cc2ccccc2s1)N/N=C/c1cc2ccccc2s1`, for which the growth is 96.8% with SR leukemia; 99.8% in the assay with RPMI-8226 leukemia; 107% in the assay with OVCAR-8 ovarian; 104% in the assay on OVCAR-5 ovarian; 102% with OVCAR-4 ovarian; 94.3% in the assay on SK-OV-3 ovarian. The growth in the assay on IGROV1 ovarian was 93.7%; in the assay with OVCAR-3 ovarian it was 107%; in the assay with HS 578T breast, 102%; with NCI/ADR-RES ovarian, 103%.
With `CN1CCN(c2cnc(C(=O)Nc3cc(F)cc4cccnc34)cn2)CC1`, the growth is 24.5% in the assay with SR leukemia; 49.2% in the assay on RPMI-8226 leukemia; 63.8% in the assay on OVCAR-8 ovarian; 62.7% with OVCAR-5 ovarian; 8.94% (active) in the assay on OVCAR-4 ovarian; 96.9% in the assay on SK-OV-3 ovarian. For the same compound, the growth with IGROV1 ovarian is 8.45% (active); with OVCAR-3 ovarian, 9.25% (active); in the assay on HS 578T breast it was 69.2%; in the assay with NCI/ADR-RES ovarian, 56.5%.
As to `N#CC1=C(N)Oc2c(ccc3ccccc23)C1c1ccc([N+](=O)[O-])cc1` (stereo not given), the growth is 20.2% with SR leukemia; 89.5% in the assay with RPMI-8226 leukemia; 93.3% in the assay on OVCAR-8 ovarian; 95.7% in the assay with OVCAR-5 ovarian; 90.8% in the assay on OVCAR-4 ovarian; 80% with SK-OV-3 ovarian. The growth was 50.4% in the assay on IGROV1 ovarian, 76.5% in the assay on OVCAR-3 ovarian, 87.5% with HS 578T breast and 52.8% with NCI/ADR-RES ovarian.
Consider `OC(c1ccccc1)c1ccccn1` (stereo not given), for which the growth in the assay on SR leukemia was 99.1%; with RPMI-8226 leukemia, 101%; in the assay on OVCAR-8 ovarian, 95.9%; in the assay on OVCAR-5 ovarian it was 108%; in the assay with OVCAR-4 ovarian it was 116%; in the assay on SK-OV-3 ovarian it was 92%. Also, the growth is 106% in the assay on IGROV1 ovarian, 105% in the assay on OVCAR-3 ovarian, 91% in the assay with HS 578T breast and 110% with NCI/ADR-RES ovarian.
As for `COc1cc(C2CC(c3cccc(Nc4ccncc4)c3)=NN2c2ccccc2)cc(OC)c1OC` (stereo not given), the growth in the assay with SR leukemia was 2.93% (active); with RPMI-8226 leukemia it was 7.32% (active); with OVCAR-8 ovarian, 66.6%; with OVCAR-5 ovarian, 89.3%; in the assay on OVCAR-4 ovarian, 41.2%; in the assay with SK-OV-3 ovarian, 74%. In addition, the growth with IGROV1 ovarian was 55%; in the assay with OVCAR-3 ovarian, 56.2%; with HS 578T breast it was 64.2%; in the assay on NCI/ADR-RES ovarian it was 66.3%.
For `CCCc1cc2c(cc1Br)OCO2`, the growth with SR leukemia was 111%; with RPMI-8226 leukemia it was 113%; in the assay on OVCAR-8 ovarian, 96.1%; with OVCAR-5 ovarian it was 96.5%; with OVCAR-4 ovarian, 114%; in the assay on SK-OV-3 ovarian, 103%. Further, the growth in the assay with IGROV1 ovarian was 111%; in the assay on OVCAR-3 ovarian, 113%; with HS 578T breast, 99.8%; with NCI/ADR-RES ovarian it was 98.5%.
`Nc1c(C(=O)Nc2cccc3ccncc23)sc2nc3c(cc12)C(=O)CCC3`: the growth in the assay with SR leukemia was 33.3%; in the assay on RPMI-8226 leukemia it was 64.6%; with OVCAR-8 ovarian it was 68.1%; in the assay on OVCAR-5 ovarian, 68.5%; with OVCAR-4 ovarian it was 80.7%; in the assay with SK-OV-3 ovarian, 35.3%. In addition, the growth in the assay with IGROV1 ovarian is 57.8%; in the assay with OVCAR-3 ovarian it was 3.84% (active); in the assay with HS 578T breast, 21.3%; in the assay on NCI/ADR-RES ovarian it was 68.4%.
As for `CC(=O)c1cccc(NS(=O)(=O)c2cccc(C(=O)Nc3ccc(Br)cc3)c2)c1`, the growth with SR leukemia was 60.6% [25 µM]; in the assay with RPMI-8226 leukemia, 30.4% [25 µM]; with OVCAR-8 ovarian, 57.1% [25 µM]; with OVCAR-5 ovarian it was 77.9% [25 µM]; in the assay with OVCAR-4 ovarian, 47.6% [25 µM]; with SK-OV-3 ovarian, 58.1% [25 µM]. In addition, the growth is 62.4% [25 µM] in the assay with IGROV1 ovarian, 66.1% [25 µM] in the assay on OVCAR-3 ovarian, 80.6% [25 µM] in the assay on HS 578T breast and 34.7% [25 µM] in the assay on NCI/ADR-RES ovarian.
Take `c1ccc(-c2nn(-c3ccccc3)[n+](-c3cccc4ccccc34)n2)cc1`: the growth in the assay on SR leukemia is 4.45% (active); with RPMI-8226 leukemia, 0.0671% (active); with OVCAR-8 ovarian, -43.5% (active); in the assay on OVCAR-5 ovarian, 48.1%; in the assay on OVCAR-4 ovarian, 41.4%; in the assay with SK-OV-3 ovarian, 66.3%. In addition, the growth is 10.6% in the assay on IGROV1 ovarian, 8.96% (active) with OVCAR-3 ovarian, 8.44% (active) in the assay on HS 578T breast and 90.1% in the assay on NCI/ADR-RES ovarian.
